# PubChem BioAssay (EPA / NIEHS)
# Inconclusive results are not listed. Active and inactive are the calls of the source. The calls were made as follows: active = hit-call score of the fitted dose curve at least 0.9, where 1 is the maximum; inconclusive = response in the unintended direction; inactive = score below 0.9.
# Test: ATG_XTT_Cytotoxicity: Cytotoxicity Assessment in the Attagene TRANS-FACTORIAL HepG2 Assay (AID 2283584);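 as to AC50: cells exposed to compound for 24 h before reading; active means loss of viability signal versus DMSO baseline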
# Description: ATG_XTT_Cytotoxicity is a cell-based, single-readout assay that uses HepG2, a human liver cell line, with measurements taken at 24 hours after chemical dosing in a 24-well plate.ATG_XTT_Cytotoxicity is one of one assay component(s) measured or calculated from the ATG_XTT_Cytotoxicity assay. It is designed to make measurements of cell number, a form of viability reporter, as detected with […] signals by XTT cytotoxicity assay technology.Data from the assay component ATG_XTT_Cytotoxicity was analyzed into 1 assay endpoint. This assay endpoint, ATG_XTT_Cytotoxicity, was analyzed in the positive analysis fitting direction relative to DMSO as the negative control and baseline of activity. Using a type of viability reporter, loss-of-signal activity can be used to understand changes in the viability. Furthermore, this assay endpoint can be referred to as a primary readout, because the performed assay has only produced 1 assay endpoint. To generalize the intended target to other relatable targets, this assay endpoint is annotated to the cell cycle intended target family, where the subfamily is cytotoxicity.
# Human liver HepG2 cells are transiently transfected with multiple reporter transcription units (MRTUs) in 6-well plates using FuGene 6 reagent (Roche; 3 ml FuGene/1 mg DNA). The MRTU constructs are regulated by a cis-regulating element (promoter). […] A major difference between the CIS and TRANS system is that in CIS activities of endogenous TFs are measured, whereas the TRANS assay evaluates changes in activities of exogenous, chimeric NR-Gal4 proteins. […] At the end of 24 hour incubation, total RNA was isolated using TriZol reagent (Invitrogen). The isolated RNA is then reverse-transcribed using oligo(dT) primer and Mo-MLV reverse transcriptase (Invitrogen) with DNAse I (Ambion) treatment for 30 min. The one-tenth of the produced cDNA was amplified by PCR using Taq DNA polymerase (Invitrogen) and two reporter sequence-specific primers. The PCR products were fluorescently labeled by primer extension with 6-arboxyfluorescein (6-FAM) 5'-labeled reporter sequence-specific primer (2 min at 95 C, 20 s at 68 C and 10 min at 72 C) and these products were digested with 5U of HpaI (New England Biolabs) for 2h at 37 C. The fragments were purified using Qiaquick PCR columns (Qiagen), analyzed on an ABI 3130xL genetic analyzer (Applied Biosystems) with peak positions identified by using a set of X-rhodamine (ROX)-labeled MapMarker1000 molecular weight standards (BioVentures). The raw capillary electrophoresis data was processed using Attagraph software (Attagene).
SMILES,outcome,AC50
CSC(=O)c1cccc2nnsc12,inactive,–
C[C@]12CC[C@@H]3c4ccc(O)cc4C[C@@H](CCCCCCCCCS(=O)CCCC(F)(F)C(F)(F)F)[C@H]3[C@@H]1CC[C@@H]2O (some centres not stated),inactive,–
CN(C)C(=O)Nc1ccc(Cl)c(Cl)c1,inactive,–
c1ccc2[nH]c(-c3cscn3)nc2c1,inactive,–
CCN(Cc1c(F)cccc1Cl)c1c([N+](=O)[O-])cc(C(F)(F)F)cc1[N+](=O)[O-],inactive,–
CC(=O)S[C@@H]1CC2=CC(=O)CC[C@]2(C)[C@H]2CC[C@@]3(C)[C@@H](CC[C@@]34CCC(=O)O4)[C@H]12,inactive,–
Oc1ccc(C(c2ccc(O)cc2)C(Cl)(Cl)Cl)cc1,inactive,–
CCN(CC)C(=O)c1cccc(C)c1,inactive,–
CC(=O)[C@H]1CC[C@H]2[C@@H]3CCC4=CC(=O)CC[C@]4(C)[C@H]3CC[C@]12C,inactive,–
O=C(O)c1ccccc1,inactive,–
CC1(C)C(C=C(Cl)Cl)C1C(=O)OCc1cccc(Oc2ccccc2)c1 (configuration not stated),inactive,–
c1ccc(Nc2ccccc2)cc1,inactive,–
COc1nc(C)nc(NC(=O)NS(=O)(=O)c2ccccc2OCCCl)n1,inactive,–
O=C(c1ccccc1)C1CCCCC1,inactive,–
S=C(S)NCCNC(=S)S.[Mn+2].[S-]C([S-])=NCCN=C([S-])[S-].[Zn+2],inactive,–
CCCCC(CC)COC(=O)c1ccccc1C(=O)O (configuration not stated),inactive,–
C#C[C@]1(O)CC[C@H]2[C@@H]3CCC4=CC(=O)CC[C@@H]4[C@H]3CC[C@@]21CC,inactive,–
N#CSCSc1nc2ccccc2s1,inactive,–
COCCO,inactive,–
CC(C)(c1ccc(O)cc1)c1ccc(O)cc1,inactive,–
C[C@]12C[C@H](O)[C@H]3[C@@H](CCC4=CC(=O)CC[C@@]43C)[C@@H]1CC[C@@H]2C(=O)CO,inactive,–
C=CCOC(Cn1ccnc1)c1ccc(Cl)cc1Cl (configuration not stated),inactive,–
CCCCC(CC)CN1C(=O)C2C3C=CC(C3)C2C1=O (configuration not stated),inactive,–
O=C(c1ccc(O)cc1O)c1ccc(O)cc1O,inactive,–
CCOC(=O)c1ccc(O)cc1,inactive,–
CC(C)CCCCCCc1ccc(O)cc1,–,50 µM (active) [middle of 4 runs]
N[C@@H](Cc1cc(I)c(Oc2ccc(O)c(I)c2)c(I)c1)C(=O)O,inactive,–
